Reference: the supplement of paper PMC10849652
The full data set covers some 7,900 targets. This sample favours those with a hit. About 0.6% of all pairs of compound and target were hits. A number with no mark means an inactive call.

Tests used:
Assay in all cases: log2 fold change, soluble protein after heating vs DMSO (PISA); higher = thermal stabilisation; K562 cells, 10 uM, 30 min; active = over 0.2 and 3.5 SD of the protein, either way, in both replicates (recomputed)
[1] = compound: NC(=O)Nc1cc(-c2cccc(F)c2)sc1C(=O)N[C@H]1CCCNC1
How it was run: (§1)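 Aliquots of K562 cells (2×10^6 cells/mL) treated with 10 μM compound for 30 min were heated for 3 min over 48°C-58°C. After pooling and extraction in PBS with 0.5% NP-40 at 4°C, soluble protein from a 21,000xg, 90 min spin was quantified by TMTpro 16plex LC-MS/MS with channel sums equalised. Thermal stability is expressed against control samples, from duplicates, as a log2 fold change.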

[2] = compound: NC(=O)c1cnc(N[C@@H]2CCCC[C@@H]2N)nc1Nc1cccc(-n2nccn2)c1
How it was run: as §1

[3] = compound: NC1(c2ccc(-c3nc4ccn5c(=O)[nH]nc5c4cc3-c3ccccc3)cc2)CCC1
How it was run: as §1

[4] = compound: NCC(=O)Nc1ccc(-n2nc(C(F)(F)F)cc2-c2ccc3c(ccc4ccccc43)c2)cc1
How it was run: as §1

[5] = compound: Nc1ccccc1NC(=O)c1ccc(CNC(=O)OCc2cccnc2)cc1 [entinostat]
How it was run: as §1

[6] = compound: O=C(CCCCCCC(=O)Nc1ccccc1)NO [vorinostat]
How it was run: as §1

[7] = compound: O=C(CCCCCCNC(=O)c1cnc(N(c2ccccc2)c2ccccc2Cl)nc1)NO [citarinostat]
How it was run: as §1

[8] = compound: O=C(O)c1ccc2c(c1)nc(Nc1cccc(Cl)c1)c1ccncc12 [silmitasertib]
How it was run: as §1

[9] = compound: O=C1NC(=O)C(c2cnc3ccccn23)=C1c1cn2c3c(cc(F)cc13)CN(C(=O)N1CCCCC1)CC2
How it was run: as §1

[10] = compound: c1cc(OCCN2CCCCC2)cc(-c2n[nH]c3ccc(-c4nnc[nH]4)cc23)c1
How it was run: as §1

Sequence of UniProt Q9UBV8 (Q9UBV8 whole entry, looked up): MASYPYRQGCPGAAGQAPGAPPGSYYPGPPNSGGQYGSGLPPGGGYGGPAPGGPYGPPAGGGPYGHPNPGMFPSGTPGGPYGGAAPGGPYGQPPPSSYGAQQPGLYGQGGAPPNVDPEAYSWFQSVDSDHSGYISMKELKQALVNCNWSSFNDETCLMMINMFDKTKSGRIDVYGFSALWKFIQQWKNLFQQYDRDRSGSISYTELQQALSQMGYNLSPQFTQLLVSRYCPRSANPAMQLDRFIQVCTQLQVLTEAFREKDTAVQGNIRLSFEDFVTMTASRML
Sequence of UniProt O00628 (O00628 whole entry, looked up): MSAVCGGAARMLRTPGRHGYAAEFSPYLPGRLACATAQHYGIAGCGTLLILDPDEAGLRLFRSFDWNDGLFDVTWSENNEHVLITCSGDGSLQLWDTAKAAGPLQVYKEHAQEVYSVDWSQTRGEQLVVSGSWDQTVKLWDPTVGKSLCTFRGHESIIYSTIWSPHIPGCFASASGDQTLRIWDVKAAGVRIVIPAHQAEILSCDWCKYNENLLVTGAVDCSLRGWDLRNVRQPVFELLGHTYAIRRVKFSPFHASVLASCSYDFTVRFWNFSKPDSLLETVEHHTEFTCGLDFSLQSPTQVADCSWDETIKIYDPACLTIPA
Sequence of UniProt Q9BRX2 (Q9BRX2 whole entry, looked up): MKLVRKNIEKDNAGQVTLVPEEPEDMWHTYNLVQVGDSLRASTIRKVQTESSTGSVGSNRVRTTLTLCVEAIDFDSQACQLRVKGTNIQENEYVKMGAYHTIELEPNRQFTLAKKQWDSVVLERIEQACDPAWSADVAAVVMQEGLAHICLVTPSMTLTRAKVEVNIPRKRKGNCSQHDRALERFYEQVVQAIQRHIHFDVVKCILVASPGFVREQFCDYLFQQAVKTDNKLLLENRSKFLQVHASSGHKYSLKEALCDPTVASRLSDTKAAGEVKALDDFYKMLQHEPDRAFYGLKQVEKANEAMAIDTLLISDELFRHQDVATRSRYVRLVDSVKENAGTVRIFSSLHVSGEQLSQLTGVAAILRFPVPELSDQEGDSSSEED
Sequence of UniProt O00408 (O00408 whole entry, looked up): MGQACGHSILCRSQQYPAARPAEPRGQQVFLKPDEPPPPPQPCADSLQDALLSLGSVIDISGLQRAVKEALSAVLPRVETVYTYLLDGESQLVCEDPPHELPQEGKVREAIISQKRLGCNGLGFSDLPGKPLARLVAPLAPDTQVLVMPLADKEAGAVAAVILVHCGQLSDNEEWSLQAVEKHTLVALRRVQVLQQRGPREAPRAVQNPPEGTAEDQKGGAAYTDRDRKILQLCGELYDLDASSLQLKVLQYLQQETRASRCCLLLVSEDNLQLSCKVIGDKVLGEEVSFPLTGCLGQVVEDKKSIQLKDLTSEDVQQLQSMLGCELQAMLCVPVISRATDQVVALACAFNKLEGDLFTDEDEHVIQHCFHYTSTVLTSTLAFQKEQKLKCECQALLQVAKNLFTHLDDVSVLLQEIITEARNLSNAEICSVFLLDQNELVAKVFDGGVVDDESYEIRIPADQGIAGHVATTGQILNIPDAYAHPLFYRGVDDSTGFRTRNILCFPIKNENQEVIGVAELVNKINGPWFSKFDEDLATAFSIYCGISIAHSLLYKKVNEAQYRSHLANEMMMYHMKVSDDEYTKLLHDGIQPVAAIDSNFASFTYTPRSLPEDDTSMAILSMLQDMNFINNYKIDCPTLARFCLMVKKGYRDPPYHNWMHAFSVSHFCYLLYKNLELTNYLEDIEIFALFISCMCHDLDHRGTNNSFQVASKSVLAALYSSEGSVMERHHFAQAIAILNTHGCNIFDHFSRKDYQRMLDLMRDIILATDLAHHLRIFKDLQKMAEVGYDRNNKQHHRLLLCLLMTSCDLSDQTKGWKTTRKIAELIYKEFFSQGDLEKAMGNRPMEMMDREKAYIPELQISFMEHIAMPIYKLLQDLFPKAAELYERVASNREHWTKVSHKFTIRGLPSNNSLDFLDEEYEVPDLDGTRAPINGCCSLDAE
Sequence of UniProt P42785 (P42785 whole entry, looked up): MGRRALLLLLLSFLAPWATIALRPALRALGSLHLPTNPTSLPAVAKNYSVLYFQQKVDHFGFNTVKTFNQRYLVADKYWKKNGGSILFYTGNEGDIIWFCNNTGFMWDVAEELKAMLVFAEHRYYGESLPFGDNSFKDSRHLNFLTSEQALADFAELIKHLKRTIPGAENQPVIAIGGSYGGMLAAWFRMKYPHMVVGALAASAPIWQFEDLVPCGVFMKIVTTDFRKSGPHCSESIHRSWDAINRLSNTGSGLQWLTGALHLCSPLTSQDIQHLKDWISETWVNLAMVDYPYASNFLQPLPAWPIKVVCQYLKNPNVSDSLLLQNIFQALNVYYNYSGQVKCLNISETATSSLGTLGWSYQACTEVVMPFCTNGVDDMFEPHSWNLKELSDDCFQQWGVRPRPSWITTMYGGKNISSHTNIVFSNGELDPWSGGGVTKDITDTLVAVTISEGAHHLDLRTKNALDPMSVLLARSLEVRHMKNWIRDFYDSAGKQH
Sequence of UniProt Q9UPN7 (Q9UPN7 whole entry, looked up): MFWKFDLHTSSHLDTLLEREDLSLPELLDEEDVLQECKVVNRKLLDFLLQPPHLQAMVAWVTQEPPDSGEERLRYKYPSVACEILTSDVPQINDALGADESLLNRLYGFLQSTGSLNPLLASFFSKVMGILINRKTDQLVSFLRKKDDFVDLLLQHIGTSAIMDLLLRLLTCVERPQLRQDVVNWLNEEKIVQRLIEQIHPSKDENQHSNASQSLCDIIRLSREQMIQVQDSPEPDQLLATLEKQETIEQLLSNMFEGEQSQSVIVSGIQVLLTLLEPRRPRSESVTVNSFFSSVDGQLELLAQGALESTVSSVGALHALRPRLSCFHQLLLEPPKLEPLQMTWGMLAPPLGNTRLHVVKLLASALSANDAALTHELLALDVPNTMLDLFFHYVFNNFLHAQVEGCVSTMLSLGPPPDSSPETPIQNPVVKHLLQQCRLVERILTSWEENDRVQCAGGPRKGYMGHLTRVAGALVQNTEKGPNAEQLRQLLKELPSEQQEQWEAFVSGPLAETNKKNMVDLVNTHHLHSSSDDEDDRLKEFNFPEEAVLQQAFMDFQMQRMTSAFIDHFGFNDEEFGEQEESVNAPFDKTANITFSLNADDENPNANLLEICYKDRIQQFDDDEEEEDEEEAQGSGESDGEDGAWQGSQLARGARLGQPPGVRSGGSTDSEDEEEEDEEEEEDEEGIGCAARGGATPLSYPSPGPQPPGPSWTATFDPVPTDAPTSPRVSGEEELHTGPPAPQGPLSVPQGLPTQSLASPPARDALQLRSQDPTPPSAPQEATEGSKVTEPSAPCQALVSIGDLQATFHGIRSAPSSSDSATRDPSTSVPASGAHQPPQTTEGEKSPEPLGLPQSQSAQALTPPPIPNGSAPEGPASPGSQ
Sequence of UniProt Q8NCC3 (Q8NCC3 whole entry, looked up): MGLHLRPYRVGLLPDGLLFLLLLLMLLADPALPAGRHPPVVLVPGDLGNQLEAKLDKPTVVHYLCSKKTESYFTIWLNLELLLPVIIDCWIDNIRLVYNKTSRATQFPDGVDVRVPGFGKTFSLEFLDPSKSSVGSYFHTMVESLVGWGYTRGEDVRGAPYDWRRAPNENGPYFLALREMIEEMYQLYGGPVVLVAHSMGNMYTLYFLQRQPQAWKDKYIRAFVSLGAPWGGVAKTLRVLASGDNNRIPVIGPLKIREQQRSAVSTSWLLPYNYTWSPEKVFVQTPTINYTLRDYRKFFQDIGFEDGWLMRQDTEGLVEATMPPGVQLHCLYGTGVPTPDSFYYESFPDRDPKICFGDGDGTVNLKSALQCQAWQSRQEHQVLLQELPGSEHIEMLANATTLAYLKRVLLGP
Sequence of UniProt Q8TAP8 (Q8TAP8 whole entry, looked up): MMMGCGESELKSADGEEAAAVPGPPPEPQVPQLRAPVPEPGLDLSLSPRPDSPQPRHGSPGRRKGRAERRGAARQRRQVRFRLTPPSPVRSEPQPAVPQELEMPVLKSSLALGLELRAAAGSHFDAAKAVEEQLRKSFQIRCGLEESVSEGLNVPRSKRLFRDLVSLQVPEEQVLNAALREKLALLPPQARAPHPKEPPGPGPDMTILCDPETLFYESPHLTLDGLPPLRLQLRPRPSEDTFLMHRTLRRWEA
Sequence of UniProt O43395 (O43395 whole entry, looked up): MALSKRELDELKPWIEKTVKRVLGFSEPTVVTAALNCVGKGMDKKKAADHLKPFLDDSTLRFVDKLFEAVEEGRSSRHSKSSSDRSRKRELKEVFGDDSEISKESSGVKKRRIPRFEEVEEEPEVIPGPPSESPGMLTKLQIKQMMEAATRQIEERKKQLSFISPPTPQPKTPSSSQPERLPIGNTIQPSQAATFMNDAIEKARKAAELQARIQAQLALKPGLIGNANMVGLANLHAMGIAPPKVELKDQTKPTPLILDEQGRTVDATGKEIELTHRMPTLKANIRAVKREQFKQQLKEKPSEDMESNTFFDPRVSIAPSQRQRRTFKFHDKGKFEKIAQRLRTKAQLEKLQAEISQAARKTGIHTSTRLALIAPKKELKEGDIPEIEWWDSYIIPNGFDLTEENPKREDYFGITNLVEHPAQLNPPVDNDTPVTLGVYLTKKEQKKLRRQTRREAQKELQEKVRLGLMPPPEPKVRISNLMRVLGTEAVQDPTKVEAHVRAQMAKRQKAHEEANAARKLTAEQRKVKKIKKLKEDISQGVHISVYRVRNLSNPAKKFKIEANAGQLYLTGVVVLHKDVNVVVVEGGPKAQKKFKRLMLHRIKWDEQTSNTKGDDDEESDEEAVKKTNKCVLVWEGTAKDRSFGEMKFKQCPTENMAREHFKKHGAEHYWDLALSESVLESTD
Sequence of UniProt P06454 (P06454 whole entry, looked up): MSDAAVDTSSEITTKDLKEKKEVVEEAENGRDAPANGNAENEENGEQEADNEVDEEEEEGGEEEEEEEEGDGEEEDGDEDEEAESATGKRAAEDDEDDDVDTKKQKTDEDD
Sequence of UniProt Q6GMV3 (Q6GMV3 whole entry, looked up): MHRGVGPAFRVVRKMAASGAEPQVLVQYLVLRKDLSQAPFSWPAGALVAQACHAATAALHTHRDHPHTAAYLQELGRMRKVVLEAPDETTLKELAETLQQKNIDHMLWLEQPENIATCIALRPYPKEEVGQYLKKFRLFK

Row | Target | log2 fold change [1] | log2 fold change [2] | log2 fold change [3] | log2 fold change [4] | log2 fold change [5] | log2 fold change [6] | log2 fold change [7] | log2 fold change [8] | log2 fold change [9] | log2 fold change [10]
1 | PMPCB (UniProt O75439) | -0.03 | 0.024 | -0.02 | 0.023 | -0.043 | -0.009 | 0.037 | -0.103 | -0.012 | 0.023
2 | PTMA (UniProt P06454) | 0.279 | 0.2 | 0.217 | 0.157 | 0.052 | -0.026 | -0.018 | -0.628 (active) | 0.021 | 0.099
3 | PPP6R1 (UniProt Q9UPN7) | 0.023 | -0.066 | -0.09 | 0.011 | -0.018 | 0.023 | 0.054 | 0.013 | -0.055 | -0.05
4 | PRMT7 (UniProt Q9NVM4) | 0.034 | -0.093 | -0.165 | -0.021 | 0.026 | -0.023 | -0.032 | 0.067 | -0.103 | -0.05
5 | PELO (UniProt Q9BRX2) | -0.028 | -0.089 | -0.098 | -0.174 | 0.058 | 0.064 | 0.009 | 0.054 | 0.063 | -0.057
6 | PDS5A (UniProt Q29RF7) | -0.076 | -0.024 | -0.061 | 0.018 | 0.306 | 0.062 | 0.068 | 0.017 | -0.103 | -0.075
7 | PMPCA (UniProt Q10713) | -0.091 | -0.059 | -0.02 | -0.053 | -0.018 | -0.016 | 0.017 | -0.061 | 0.01 | 0.015
8 | PDPK1 (UniProt O15530) | 0.238 (active) | -0.111 | -0.314 (active) | -0.061 | 0.034 | 0.108 | 0.038 | -0.04 | 0.004 | -0.019
9 | PGGT1B (UniProt P53609) | -0.048 | -0.014 | -0.062 | -0.021 | -0.047 | -0.046 | 0.038 | 0.021 | 0.02 | -0.042
10 | PRPF3 (UniProt O43395) | 0.026 | -0.029 | -0.099 | -0.077 | 0.064 | 0.128 | 0.194 | -0.014 | -0.063 | 0
11 | PDE2A (UniProt O00408) | 0.035 | -0.008 | -0.018 | -0.033 | -0.082 | 0.118 | -0.032 | 0.035 | -0.052 | 0.018
12 | PPP2R5E (UniProt Q16537) | 0.015 | -0.039 | -0.078 | -0.09 | -0.021 | 0.118 | 0.058 | -0.014 | -0.016 | 0.163
13 | POLR2M (UniProt P0CAP2) | -0.03 | 0.035 | -0.045 | -0.085 | -0.032 | -0.091 | -0.019 | 0.043 | 0.009 | -0.008
14 | PTGES3 (UniProt Q15185) | -0.043 | -0.006 | -0.123 | 0.017 | 0.075 | 0.002 | 0.111 | -0.002 | -0.142 | 0.054
15 | PRKCE (UniProt Q02156) | -0.068 | -0.084 | -0.177 | -0.078 | 0.01 | 0.107 | -0.019 | -0.016 | -0.018 | -0.055
16 | PLCL1 (UniProt Q15111) | 0.05 | -0.035 | -0.069 | -0.01 | 0.043 | -0.012 | 0.02 | -0.475 | -0.854 (active) | 0.05
17 | PLA2G15 (UniProt Q8NCC3) | 0.06 | -0.042 | -0.023 | 0.001 | 0.056 | 0.073 | 0.279 (active) | 0.076 | -0.074 | -0.008
18 | PURA (UniProt Q00577) | 0.015 | 0.105 | 0.377 | 0.036 | -0.085 | -0.079 | -0.141 | 0.248 | 0.185 | -0.114
19 | POLR3B (UniProt Q9NW08) | -0.05 | 0.017 | -0.124 | -0.009 | -0.014 | 0.088 | -0.022 | 0.111 | 0.104 | -0.047
20 | PRKAR2A (UniProt P13861) | -0.502 (active) | -0.071 | -0.002 | -0.039 | 0.025 | -0.012 | 0.002 | 0.051 | 0.002 | -0.028
21 | PYGB (UniProt P11216) | 0.209 | -0.077 | -0.018 | -0.041 | -0.003 | 0.063 | 0.033 | -0.005 | -0.105 | -0.105
22 | PEF1 (UniProt Q9UBV8) | -0.029 | -0.026 | -0.219 | -0.036 | 0.128 | 0.01 | 0.045 | 0.028 | -0.103 | -0.02
23 | PRCP (UniProt P42785) | 0.013 | 0.005 | -0.106 | 0.008 | 0.035 | 0.005 | 0.028 | 0 | -0.014 | 0.044
24 | PEX7 (UniProt O00628) | -0.017 | -0.031 | -0.022 | -0.03 | -0.077 | 0.013 | 0.074 | -0.017 | -0.051 | 0.042
25 | PTTG1IP (UniProt P53801) | -0.033 | 0.026 | -0.222 | 0.065 | 0.12 | -0.077 | -0.017 | 0.083 | 0.017 | 0.07
26 | PTRHD1 (UniProt Q6GMV3) | -0.02 | 0.037 | -0.009 | 0.03 | 0.095 | -0.099 | 0.026 | -0.006 | -0.065 | -0.006
27 | PARN (UniProt O95453) | 0.012 | -0.042 | -0.1 | -0.087 | 0.015 | 0.03 | 0.056 | 0.028 | -0.069 | -0.082
28 | PPP1R35 (UniProt Q8TAP8) | 0.054 | -0.004 | -0.037 | -0.002 | -0.06 | -0.089 | -0.058 | 0.003 | 0.002 | -0.001
29 | PCYT1A (UniProt P49585) | -0.015 | -0.093 | -0.234 | -0.066 | 0.033 | 0.086 | 0.081 | 0.022 | -0.06 | -0.002
